This note sets out measurements from PubChem BioAssay (NCATS).

Assay [1] in a line: qHTS for Inhibitors of the Functional Ribonucleoprotein Complex (vRNP) of Lassa (LASV) Arenavirus: LASV Primary Screen - GLuc reporter signal (AID 1347082; calls by dose curve; tested in HEK293 reporter line; also: % is scaled to controls: 0 for no effect and ±100 for the full control effect; nearly all actives have a fitted effect of over 60% in size). For orientation: qHTS replaces the single test concentration by a dilution series.
Assay [2] in a line: qHTS for Inhibitors of the Functional Ribonucleoprotein Complex (vRNP) of Lassa (LASV) Arenavirus: Viability assay - alamar blue signal for LASV Primary Screen (AID 1347083; calls by dose curve; tested in HEK293 reporter line; also: nearly all actives have a fitted effect of over 80% in size; also: potency is read from the fitted curve at half-maximal effect).
Assay [3] in a line: qHTS for Inhibitors of the Functional Ribonucleoprotein Complex (vRNP) of Lymphocytic Choriomeningitis Arenaviruses (LCMV): Viability assay - alamar blue signal for LCMV Primary Screen (AID 1347085; calls by dose curve; tested in HEK293 reporter line; also: nearly all actives have a fitted effect of over 80% in size; also: potency is read from the fitted curve at half-maximal effect).
Assay [4] can be described thus: Cytotoxicity counterscreen for inhibitors of SARS-CoV-2 cell entry (AID 1645845). Also: nearly all actives have a fitted effect of over 50% in size. In short, it runs like this:
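48 h compound treatment (after 1 h preincubation), HEK293-ACE2 cells, 37 C/5% CO2; ATP luminescence endpoint; normalized to cell wells and media blanks.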

A short description of assay [5]: Primary qHTS to identify inhibitors of SARS-CoV-2 cell entry (AID 1645846). Also: nearly all actives have a fitted effect of over 45% in size. The note with it: activity change, negative = inhibition: at 57.1 µM (top of the series) unless noted. In short, it runs like this: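 Inhibition of spike-mediated entry was scored in human ACE2-transfected Expi293F cells. Particles were MLV-pseudotyped with Wuhan-Hu-1 S carrying a 19-aa C-terminal deletion; signal was luciferase after two days, scaled between spike PP and fusion-protein-free PP.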

Assay [6] concerns CRL-7250. The assay is described as follows: qHTS assay to identify novel small-molecules to repurpose for Merkel cell carcinoma treatment (AID 1296009; active = well fitted curve in the direction sought with a large enough effect; an effect the other way counts as inactive or inconclusive; also: nearly all actives have a fitted effect of over 60% in size). The note with it: MCC and control cell lines, CellTiter-Glo viability, 72 h; series mostly up to 92 µM. In short, it runs like this: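 After compound transfer in DMSO, plates were kept 72 hr at 37 degree celsius. Luminescent ATP signal from CellTiter-Glo served as viability measure, normalized against DMSO and no-cell controls.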

In assay [7] the target is Nucleoprotein (Lymphocytic choriomeningitis virus (strain Armstrong)) (UniProt P09992). Nature of the assay: qHTS for Inhibitors of the Functional Ribonucleoprotein Complex (vRNP) of Lymphocytic Choriomeningitis Arenaviruses (LCMV): LCMV Primary Screen - GLuc reporter signal (AID 1347086). Also: % is scaled to controls: 0 for no effect and ±100 for the full control effect; nearly all actives have a fitted effect of over 70% in size.
A short description of assay [8]: KB-8-5-11 P-gp reporter qHTS against the NCATS DSHEA and TCM libraries (AID 1919977; active = well fitted curve in the direction sought with a large enough effect; an effect the other way counts as inactive or inconclusive; also: 0% is about no effect). A digest of the protocol:
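KB-8-5-11, 500 cells/well, DMEM/10% FBS without colchicine; 4 h attach; cpd titrations, 72 h, 37C/5% CO2; CellTiter-Glo, 30 min RT, luminescence.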

Inconclusive results are not listed. Active and inactive are the calls of the source. Unless noted, calls follow the shape of the full dose curve.

Chain of Nucleoprotein (Lymphocytic choriomeningitis virus (strain Armstrong)) (P09992 whole entry, looked up): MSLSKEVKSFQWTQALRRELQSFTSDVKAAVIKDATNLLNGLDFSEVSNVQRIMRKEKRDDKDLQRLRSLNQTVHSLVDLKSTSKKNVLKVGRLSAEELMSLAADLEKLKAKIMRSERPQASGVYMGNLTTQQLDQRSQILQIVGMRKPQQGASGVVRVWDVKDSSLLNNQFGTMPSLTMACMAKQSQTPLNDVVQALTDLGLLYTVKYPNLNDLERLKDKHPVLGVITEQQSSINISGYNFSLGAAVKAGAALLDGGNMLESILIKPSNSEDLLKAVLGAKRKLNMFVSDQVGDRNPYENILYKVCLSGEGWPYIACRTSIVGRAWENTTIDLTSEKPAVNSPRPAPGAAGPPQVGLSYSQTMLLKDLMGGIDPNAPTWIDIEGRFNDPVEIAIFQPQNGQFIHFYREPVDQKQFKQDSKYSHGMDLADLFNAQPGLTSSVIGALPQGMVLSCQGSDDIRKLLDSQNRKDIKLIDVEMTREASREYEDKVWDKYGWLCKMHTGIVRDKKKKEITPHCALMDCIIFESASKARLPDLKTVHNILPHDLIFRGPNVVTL

`COc1cc(F)c(C(C)C)cc1-c1ccc(C(F)(F)F)cc1CN1C(=O)O[C@H](c2cc(C(F)(F)F)cc(C(F)(F)F)c2)[C@@H]1C`: the Potency entry in assay [1], in assay [4] and in assay [6] was “inactive” each time. For the same compound, the Potency in assay [2] was 27.3 nM (active); in assay [3], 19.3 nM (active). Moreover, the activity change, negative = inhibition in assay [5] is -5.3%.

Consider `COc1ccc(-c2coc3cc(O)ccc3c2=O)cc1`, for which the Potency entry in assay [1], in assay [2], in assay [3], in assay [7] and in assay [6] was “inactive” in each case. Further, in assay [8], the outcome was inactive.
